# Measurements reported in PubChem BioAssay (NCATS).
# Results filed as inconclusive are left out. Entries that show only a call come without a potency. Values without a mark were called inactive. The source made the active and inactive calls. Calls come from the whole dose curve; as a rule, active = well fitted inhibition curve with a large enough effect; inconclusive = small, poorly fitted or top-dose-only effect; inactive = flat fitted curve, though single readings scatter.
# System: Zika virus NS2B-NS3 protease
# Test: Primary screen GU AMC qHTS for Zika virus inhibitors (AID 1347154); note: nearly all actives have a fitted effect of over 70% in size
# Details: Zika NS2B-NS3 unlinked protease, AMC fluorogenic substrate; series mostly up to 54.1 µM
# Procedure, shortened: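 Unlinked Zika NS2B hydrophilic domain–NS3 protease complex at 25 nM in 10 mM Tris-HCl pH 8.0, 0.01% Tween 20, with an AMC peptide substrate. Fluorescence change (340/450 nm) over 15 min at room temperature, normalized to controls, fitted to 4-parameter Hill.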
Compound,Potency,"activity change, negative = inhibition"
CN(C)CC/C=C1/c2ccccc2COc2ccc(CC(=O)O)cc21,inactive,–
CC(=O)N(O)CCCCCNC(=O)CCC(=O)N(O)CCCCCNC(=O)CCC(=O)N(O)CCCCCN,inactive,–
CN1[C@@H]2CC[C@H]1CC(OC(=O)c1c[nH]c3ccccc13)C2 (stereo not given in full),inactive,–
Cc1c(N(C)CS(=O)(=O)O)c(=O)n(-c2ccccc2)n1C,inactive,–
Cc1ccc(C(=O)C(C)CN2CCCCC2)cc1 (stereo not given),inactive,–
C[C@H](O)C(=O)Nc1c(I)c(C(=O)NC(CO)CO)c(I)c(C(=O)NC(CO)CO)c1I,inactive,–
NC(CS)C(=O)O (stereo not given),inactive,–
Cc1onc(-c2c(Cl)cccc2Cl)c1C(=O)N[C@@H]1C(=O)N2[C@@H]1SC(C)(C)[C@@H]2C(=O)O,inactive,–
COc1ccc(/C=C/C(=O)c2ccc(OC)cc2OC)cc1,inactive,–
COc1ccc(CN2CCN(C(c3ccc(F)cc3)c3ccc(F)cc3)CC2)c(OC)c1OC,inactive,–
OCc1ccccc1O,inactive,–
COc1cccc2c1C(=O)c1c(O)c3c(c(O)c1C2=O)C[C@@](O)(C(C)=O)C[C@@H]3O[C@H]1C[C@H](N)[C@H](O)[C@H](C)O1,inactive,–
Cc1c(F)c(N2CCNC(C)C2)cc2c1c(=O)c(C(=O)O)cn2C1CC1 (stereo not given),inactive,–
C[C@@H](CN(C)C)CN1c2ccccc2Sc2ccccc21,inactive,–
CCCCCCCCCCOCC(O)CN (stereo not given),inactive,–
CCn1cc(C(=O)O)c(=O)c2cnc(N3CCCC3)nc21,–,1.94% [at 6.83 µM]
CCCCN1CCCC1C(=O)Nc1c(C)cc(C)cc1C (stereo not given),inactive,–
CCN1CCN(c2cc3c(cc2F)c(=O)c(C(=O)O)cn3C2CC2)CC1,inactive,–
CCOc1ccc(Cc2nccc3cc(OCC)c(OCC)cc23)cc1OCC,inactive,–
CCCC(=O)O[C@]1(C(=O)CO)CC[C@H]2[C@@H]3CCC4=CC(=O)CC[C@]4(C)[C@H]3[C@@H](O)C[C@@]21C,inactive,–

Compound,Potency,"activity change, negative = inhibition"
O=C(O)CNC(=O)c1ccccc1,inactive,–
CC(=O)c1ccc2c(c1)N(CCCN1CCC(CCO)CC1)c1ccccc1S2,inactive,–
CCCCOc1ccc(OCCCN2CCOCC2)cc1,inactive,–
C[C@]12CC[C@@H]3c4ccc(O)cc4CC[C@H]3[C@@H]1C[C@@H](O)[C@@H]2O,inactive,–
NCCc1ccn[nH]1,inactive,–
CCN(CC)C(=O)N1CCN(C)CC1,inactive,–
Cc1c(C(N)=O)cc([N+](=O)[O-])cc1[N+](=O)[O-],inactive,–
CN(C)CC/C=C1\c2ccccc2Sc2ccc(Cl)cc21,inactive,–
CC(C)(Oc1ccc(Cl)cc1)C(=O)O,inactive,–
COc1cc(N)c(Cl)cc1C(=O)NC1CCN(CCCOc2ccc(F)cc2)CC1OC (stereo not given),inactive,–
OC[C@@H](O)[C@@H](O[C@@H]1O[C@H](CO)[C@H](O)[C@H](O)[C@H]1O)[C@H](O)[C@@H](O)CO,inactive,–
Cc1cccc(C)c1NC(=O)CN1CCN(CCCC(c2ccc(F)cc2)c2ccc(F)cc2)CC1,inactive,–
C[C@@H]1CN(CCCn2c3ccccc3c3ccccc32)C[C@H](C)N1,inactive,–
COc1cc(C(=S)N2CCOCC2)cc(OC)c1OC,inactive,–
CC(Cc1cccc(C(F)(F)F)c1)NCCOC(=O)c1ccccc1 (stereo not given),inactive,–
Nc1ccc(/C=C/c2ccc(N)cc2S(=O)(=O)O)c(S(=O)(=O)O)c1,–,-4.58% [at 0.59 µM]
COC(=O)CCc1ccc(OCC(O)CNC(C)C)cc1 (stereo not given),inactive,–
COc1ccc(OC)c(C(O)CNC(=O)CN)c1 (stereo not given),inactive,–
Cc1ccnc(NS(=O)(=O)c2ccc(N)cc2)n1,inactive,–
CCOC(=O)n1ccn(C)c1=S,inactive,–
